HCMV antiviral: qHTS Assay for inhibitors of the human cytomegalovirus (HCMV); HFF cells, HCMV-luciferase reporter, 72 h; active compounds read low; activity change, negative = inhibition, % at 57.5 µM; hit rate 4.5% among 410,000; in the data active means activity change below about -60%; inconclusive means no clear call, values can overlap the other calls; inactive means above about -39%
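Compounds were evaluated in HFFs infected with an HCMV luciferase reporter virus (MOI 1 PFU/cell). Luciferase in lysates collected 72 h post infection served as the replication measure.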
FMDV inh: High Throughput Screening for Foot and Mouth Disease Virus Antivirals; FMDV antiviral cell-based qHTS; Potency, µM (doses to about 57.9 µM), hits mostly inhibitors; AID 1159524, 2015; hit rate 1.2% among 410,000; calls by dose curve; tested in HEK293T cells; further: read-out not given here; nearly all actives have a fitted effect of over 45% in size
LASV entry inh: qHTS for Inhibitors of binding or entry into cells for Lassa Virus; Lassa virus pseudotype entry inhibition, cell reporter; Potency, µM (titrated, usually from 37.9 µM), usual class: inhibitors; hit rate 1.2% among 300,000; calls by dose curve; tested in HEK293 cells; further: nearly all actives have a fitted effect of over 50% in size
SARS PLpro yeast-1: qHTS of Yeast-based Assay for SARS-CoV PLP; S. cerevisiae expressing SARS-CoV PLpro, growth rescue; Potency, µM (top dose mostly 32.9 µM), most hits filed as activators; hit rate 0.19% among 330,000; calls by dose curve; further: nearly all actives have a fitted effect of over 55% in size
MARV entry inh: qHTS for inhibitors of binding or entry into cells for Marburg Virus. Marburg virus pseudotyped entry inhibition, cell reporter. Potency, µM (top dose mostly 37.8 µM), hits mostly inhibitors. hit rate 1.8% among 300,000. AID 540276, 2011; calls by dose curve; tested in HEK293 cells
HCV inhibitor: qHTS Assay for Inhibitors of Hepatitis C Virus (HCV); Huh7.5.1 HCVcc-Cre infection, luciferase reporter, 44 h; Potency, µM (highest dose often 41.8 µM), actives largely listed as inhibitors; hit rate 3.4% among 340,000; active means well fitted inhibition curve with a large enough effect; inconclusive means small, poorly fitted or top-dose-only effect, or another doubt; inactive means no such curve, though single readings can be large or run the other way
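After 44 h co-culture of compound, cells and HCVcc-Cre (~0.5 moi), substrate is added for 15 min at room temperature and luciferase measured over 15 sec. Cells were seeded at 1,000/well and pre-cultured 4 h.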
SARS PLpro yeast-2: qHTS of Yeast-based Assay for SARS-CoV PLP: Hit Validation. shares compounds with SARS PLpro yeast-1. yeast expressing SARS-CoV PLpro, growth phenotype rescue. calls only. hit rate 19% among 1,000; call rule not given here
Numbers stand for hits; – = inactive; ? = inconclusive; · = not tested or not shown; + = active, no number; [ ] = remark or other dose. Most compounds without a hit are left out; they make up all but 8% or so of the library.

SMILES | HCMV antiviral | FMDV inh | LASV entry inh | SARS PLpro yeast-1 | MARV entry inh | HCV inhibitor | SARS PLpro yeast-2
CCSCCOC(=O)C1=C(C)NC(=O)NC1c1cc(OC)ccc1OC (centres undefined) | – | – | – | ? | – | – | –
O=C(CCNS(=O)(=O)c1cccs1)Nc1ccccc1F | – | – | – | ? | – | – | –
Cc1ccc([C@H]2N[C@]3(CCCN(Cc4ccco4)C3=O)[C@H]3C(=O)N(C)C(=O)[C@@H]23)cc1 | – | – | · | · | · | · | ·
Cc1cc(OCC(=O)NC(C)(C)C)ccc1Cl | – | – | ? | ? | ? | – | –
COc1ccc(/C=C2\CN(Cc3ccccc3)C/C(=C\c3ccc(OC)cc3)C2=O)cc1 | – | ? | 7.9µM | 20µM | ? | – | –
Cc1ccc(-n2c(C)cc(/C=N/NC(N)=S)c2C)cc1 | – | – | ? | 11.2µM | ? | ? | +
CC[C@]12c3[nH]c4cc(-c5ccco5)ccc4c3CCN1C(=O)[C@@H](CC(=O)NCCN1CCOCC1)C[C@@H]2C(=O)N1CCN(C(=O)C2CC2)CC1 | – | – | · | – | · | – | ·
Cc1[nH]c(=S)sc1Cc1ccc(F)cc1 | – | – | – | 10µM | – | – | –
COc1ccc(OC)c(/C=N/NC(=O)C(=O)N2CCCCCC2)c1 | – | – | – | · | – | – | ·
O=C1OCCN1C(=O)[C@H]1[C@H](c2ccccc2)C(c2cccc(Cl)c2)=NN1c1ccccc1 | · | – | · | ? | · | – | +
Cc1ncc(C23CC4CC(CC(C4)C2)C3)[nH]1 | – | – | · | 13µM | – | – | –
CCCCOC(=O)Oc1ccc2c(=O)c(Oc3cc(C)cc(C)c3)coc2c1 | – | – | – | ? | ? | – | –
CCc1nnc(NC(=O)c2ccc(S(=O)(=O)N3CCCc4ccccc43)cc2)o1 | -64.4 | · | ? | 20µM | ? | ? | –
Cc1cc(C(=O)OCC(=O)N2CC(=O)Nc3ccccc32)c(C)n1-c1ccc(F)cc1 | – | – | ? | 4µM | ? | ? | ?
CC(C)OC(=O)c1cc2ccccc2oc1=O | ? | – | ? | ? | – | – | –
CCOC(=O)c1oc2ccc(S(=O)(=O)n3nc(-c4ccccc4)cc3N)cc2c1C | – | ? | · | – | – | – | ·
Cc1ccc(CN2CCN(/N=C/c3ccc(C(F)(F)F)cc3)CC2)c(C)c1 | – | – | – | ? | – | – | –
CNC[C@@H]1Oc2ccc(NC(=O)Nc3c(C)noc3C)cc2CC(=O)N([C@H](C)CO)C[C@H]1C | · | – | · | 11µM | · | – | –
Cc1noc(C)c1CN1CCN2C=C(C(=O)NCCCc3ccccc3)OC2=NC1=O | – | · | · | · | · | · | ·
COCC1CCCN(Cc2ccc3c(c2)CN(C(=O)c2cnn(C(C)C)c2)CCO3)C1 (centres undefined) | · | – | · | · | · | · | ·
O=S(=O)(c1ccc2ccccc2c1)N(CC(O)CN1CCOCC1)c1ccccc1 (centres undefined) | – | – | ? | ? | – | – | –
CCOC(=O)[C@]12Cc3cc(OC)ccc3[C@H]1N(Cc1ccccc1)C(=O)c1cc(F)c(F)cc12 | – | – | · | · | · | –[8.37 µM] | ·
CCc1ccc(NC(=O)N2c3ccccc3Sc3ccccc32)cc1 | – | – | ? | · | – | · | ·
CC1(C(=O)Nc2ccc(Cl)c(Cl)c2)CCN1C(=O)CCC1CCCC1 (centres undefined) | – | – | · | · | · | · | ·
CCN(CC)S(=O)(=O)c1cccc(NC(=O)/C=C/c2cccc([N+](=O)[O-])c2)c1 | -85 | 18µM | ? | 20µM | ? | 6.3µM | ?
SMILES | HCMV antiviral | FMDV inh | LASV entry inh | SARS PLpro yeast-1 | MARV entry inh | HCV inhibitor | SARS PLpro yeast-2
Cc1cc([N+](=O)[O-])nn1CC(=O)N1CCCc2ccccc21 | – | – | – | 16µM | – | – | –
Cc1cc(=O)oc2c3c(cc(OCC(=O)NCC(=O)O)c12)OC(C)(C)CC3 | – | – | · | – | · | – | ·
COc1ccc(CCNC(=O)Cn2nc([N+](=O)[O-])c(Br)c2C)cc1OC | – | – | – | ? | – | – | –
Cc1ccc(SCCC(=O)Nc2c(C)n(C)n(-c3ccccc3)c2=O)cc1 | – | – | – | ? | – | – | –
COc1ccc(CCNC(=O)Cn2c([N+](=O)[O-])cnc2C)cc1OC | – | – | – | – | – | – | ·
CC1(OC(=O)c2cnc3ccccc3n2)C(=O)C=C2C=C3CCCN3C=C2C1=O (centres undefined) | · | · | · | · | – | · | ·
